Measurements taken from PMC5540273 (PLoS ONE, 2017).

What was measured:
Details in all cases: concentration: 1 μM,replicates: in singlicate; n = 1
DCAMKL2 = system: T1, DCAMKL2
T1 construct: gene DCLK2

DCAMKL3 = system: T2, DCAMKL3
T2 construct: gene DCLK3

DDR1 = system: DDR1
DDR2 = system: DDR2
DLK = system: T3, DLK
T3 construct: gene MAP3K12

DMPK2 = system: T4, DMPK2
T4 construct: gene CDC42BPG

DMPK = system: DMPK
DRAK1 = system: T5, DRAK1
T5 construct: gene STK17A

DRAK2 = system: T6, DRAK2
T6 construct: gene STK17B

DYRK1A = system: DYRK1A
DYRK1B = system: DYRK1B
DYRK2 = system: DYRK2
EGFR = system: EGFR
EIF2AK1 = system: EIF2AK1
EPHA1 = system: EPHA1
EPHA2 = system: EPHA2
EPHA3 = system: EPHA3
EPHA4 = system: EPHA4
EPHA5 = system: EPHA5
EPHA6 = system: EPHA6
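Also: KINOMEscan kinase panel screen.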

SMILES | %Inh (DCAMKL2) | %Inh (DCAMKL3) | %Inh (DDR1) | %Inh (DDR2) | %Inh (DLK) | %Inh (DMPK2) | %Inh (DMPK) | %Inh (DRAK1) | %Inh (DRAK2) | %Inh (DYRK1A) | %Inh (DYRK1B) | %Inh (DYRK2) | %Inh (EGFR) | %Inh (EIF2AK1) | %Inh (EPHA1) | %Inh (EPHA2) | %Inh (EPHA3) | %Inh (EPHA4) | %Inh (EPHA5) | %Inh (EPHA6)
CCNCC(Cc1ccccc1)NC(=O)c1cc(Br)c(-c2ccnc3[nH]ccc23)s1.Cl.Cl (stereo not drawn) [GSK1383280] | 0% | 40% | 8% | 18% | 11% | 90% | 23% | 0% | 0% | 37% | 53% | 31% | 28% | 0% | 25% | 24% | 45% | 0% | 0% | 7%
CN1CCN(CCNc2nc3cc(Oc4ccc(NC(=O)Nc5cc(C(F)(F)F)ccc5F)cc4)ccc3[nH]2)CC1.Cl.Cl [GW768504] | 10% | 0% | 96.9% | 99.2% | 0% | 10% | 0% | 0% | 17% | 0% | 15% | 0% | 0% | 0% | 0% | 4% | 0% | 28% | 0% | 51%
COC(=O)Nc1nc2cc(Oc3ccc(NC(=O)Nc4cc(C(F)(F)F)ccc4Cl)cc3)ccc2[nH]1.Cl [GW697465] | 11% | 31% | 100% | 98.3% | 60% | 0% | 0% | 2% | 0% | 0% | 0% | 0% | 42% | 0% | 91% | 96.2% | 43% | 92% | 37% | 93.7%
O=C(Nc1cccc(Oc2ccc3nccn3n2)c1)Nc1cccc(C(F)(F)F)c1 | 15% | 0% | 99.3% | 97.8% | 3% | 15% | 0% | 0% | 0% | 0% | 26% | 8% | 23% | 0% | 21% | 75% | 8% | 51% | 11% | 15%
COc1cccc(CNC(=O)NC2CCN(c3ccnc(Nc4cc(OC)c(OC)c(OC)c4)n3)C2)c1 (stereo not drawn) [GSK1379765] | 8% | 0% | 1% | 19% | 61% | 69% | 0% | 0% | 0% | 19% | 17% | 9% | 28% | 0% | 11% | 30% | 0% | 3% | 0% | 15%
CCCC(=O)Nc1n[nH]c2ncccc12 [SB-601436] | 0% | 0% | 0% | 0% | 0% | 0% | 0% | 2% | 0% | 0% | 0% | 2% | 11% | 0% | 8% | 0% | 0% | 14% | 0% | 25%
O=C(NOCC1CC1)c1cc(Br)c(F)c(F)c1Nc1ccc(I)cc1Cl | 2% | 0% | 0% | 22% | 0% | 0% | 0% | 0% | 0% | 0% | 17% | 0% | 0% | 0% | 0% | 0% | 0% | 0% | 0% | 0%
CS(=O)(=O)c1cccc(CNc2nc(Nc3ccc4c(c3)[C@@H]3C[C@@H]4CNC3=O)ncc2C(F)(F)F)c1 | 0% | 0% | 0% | 6% | 9% | 0% | 0% | 96.3% | 96.4% | 6% | 6% | 12% | 5% | 0% | 12% | 2% | 6% | 2% | 0% | 11%
C[C@@H](Oc1cc(-n2cnc3ccc(-c4ccncc4)cc32)sc1C(N)=O)c1ccccc1Cl [GSK483724] | 18% | 0% | 37% | 8% | 17% | 2% | 47% | 81% | 0% | 82% | 91.5% | 48% | 36% | 4% | 17% | 19% | 0% | 2% | 0% | 16%
NC(=O)c1ccc(-c2cc3ncnc(SCC(=O)O)c3s2)cc1 | 9% | 17% | 0% | 9% | 0% | 24% | 0% | 98.3% | 100% | 94.8% | 57% | 47% | 0% | 0% | 0% | 0% | 0% | 17% | 0% | 21%
C[C@@H]1CNc2c(sc3ccc4nc(-c5ccncc5)ccc4c23)C(=O)N1 | 0% | 55% | 0% | 0% | 0% | 0% | 27% | 99% | 98.3% | 99.7% | 88% | 18% | 0% | 12% | 7% | 0% | 0% | 15% | 1% | 11%
Cn1ccc2ncnc(Oc3ccc(NC(=O)Nc4cccc(C(F)(F)F)c4)c(Cl)c3)c21 | 0% | 7% | 99.9% | 99.9% | 0% | 0% | 0% | 0% | 0% | 0% | 49% | 0% | 5% | 0% | 54% | 94.5% | 97.6% | 88% | 84% | 99.7%
CC(C)c1nc(-c2cccc(NS(=O)(=O)c3ccccc3)c2)c(-c2ccnc(Nc3ccc4c(c3)CN(C)CC4)n2)s1 [GSK1649598] | 17% | 17% | 100% | 42% | 69% | 61% | 0% | 0% | 0% | 4% | 20% | 23% | 84% | 95.1% | 93.2% | 33% | 44% | 21% | 0% | 66%
Cc1cccc2c(-c3ccncc3)c(-c3ccc(F)cc3)nn12.Cl [GW461487] | 0% | 0% | 54% | 41% | 27% | 43% | 0% | 7% | 0% | 10% | 0% | 10% | 19% | 0% | 3% | 5% | 0% | 0% | 0% | 6%
CC(C)S(=O)(=O)N1CCN(Cc2ccc3c(c2)nc(NC(=O)c2ccsc2)n3C[C@H](O)c2ccccc2)CC1 [GW635815] | 0% | 9% | 46% | 19% | 69% | 0% | 0% | 72% | 11% | 48% | 70% | 21% | 20% | 1% | 0% | 0% | 11% | 15% | 0% | 7%
CN(c1cccc(CNc2nc(Nc3ccc4c(c3)CC(=O)N4)ncc2C(F)(F)F)c1)S(C)(=O)=O | 9% | 86% | 43% | 3% | 4% | 0% | 0% | 99.4% | 97.5% | 74% | 57% | 28% | 3% | 0% | 3% | 0% | 22% | 1% | 0% | 0%
O=c1[nH]cc(-c2ccc(O)cc2)c2sc(-c3ccncc3)cc12 [GSK1033723] | 6% | 5% | 0% | 25% | 12% | 17% | 78% | 31% | 0% | 90% | 84% | 87% | 32% | 12% | 8% | 10% | 0% | 10% | 0% | 6%
Cl.Cl.NC[C@H](CC1CCCCC1)NC(=O)c1ccc(-c2ccnc3[nH]ccc23)s1 [GSK1581428] | 17% | 0% | 0% | 8% | 85% | 100% | 99.7% | 94.9% | 0% | 54% | 27% | 80% | 28% | 0% | 7% | 0% | 17% | 5% | 0% | 27%
Cc1ccc(Nc2ccnc(Nc3ccc4c(c3)CS(=O)(=O)C4)n2)cc1O.Cl [GW579362] | 0% | 0% | 86% | 78% | 78% | 30% | 0% | 45% | 57% | 38% | 48% | 88% | 55% | 17% | 91.3% | 83% | 78% | 53% | 32% | 53%
COc1cc2ncn(-c3cc(OCC4CCCCC4)c(C(N)=O)s3)c2cc1OC [GSK204559] | 25% | 0% | 0% | 0% | 31% | 7% | 0% | 0% | 0% | 21% | 11% | 33% | 38% | 1% | 3% | 4% | 14% | 10% | 0% | 11%
COc1cc(Nc2nccc(N3CCC(NC(=O)c4cccc(C#N)c4)C3)n2)cc(OC)c1OC (stereo not drawn) [GSK1379751] | 0% | 0% | 0% | 24% | 30% | 1% | 0% | 20% | 4% | 0% | 15% | 0% | 29% | 0% | 11% | 2% | 0% | 4% | 0% | 0%
